The whole screen tested about 310,000 compounds, of which about 14,000 (4.5%) showed an effect of 50% or more. Effects have a minus sign here. Only a selection was taken, and strong results are over-represented in it overall.
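Note: peak tail current of the secondary pulse compared with the same well before compound.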

The test deals with human ether-à-go-go-related gene (hERG) potassium channel (human, UniProt Q12809). Put plainly: primary screen, population patch clamp on CHO cells stably expressing hERG; higher = less effect of the substance.
human ether-à-go-go-related gene (hERG) potassium channel, sequence (Q12809 whole entry, looked up): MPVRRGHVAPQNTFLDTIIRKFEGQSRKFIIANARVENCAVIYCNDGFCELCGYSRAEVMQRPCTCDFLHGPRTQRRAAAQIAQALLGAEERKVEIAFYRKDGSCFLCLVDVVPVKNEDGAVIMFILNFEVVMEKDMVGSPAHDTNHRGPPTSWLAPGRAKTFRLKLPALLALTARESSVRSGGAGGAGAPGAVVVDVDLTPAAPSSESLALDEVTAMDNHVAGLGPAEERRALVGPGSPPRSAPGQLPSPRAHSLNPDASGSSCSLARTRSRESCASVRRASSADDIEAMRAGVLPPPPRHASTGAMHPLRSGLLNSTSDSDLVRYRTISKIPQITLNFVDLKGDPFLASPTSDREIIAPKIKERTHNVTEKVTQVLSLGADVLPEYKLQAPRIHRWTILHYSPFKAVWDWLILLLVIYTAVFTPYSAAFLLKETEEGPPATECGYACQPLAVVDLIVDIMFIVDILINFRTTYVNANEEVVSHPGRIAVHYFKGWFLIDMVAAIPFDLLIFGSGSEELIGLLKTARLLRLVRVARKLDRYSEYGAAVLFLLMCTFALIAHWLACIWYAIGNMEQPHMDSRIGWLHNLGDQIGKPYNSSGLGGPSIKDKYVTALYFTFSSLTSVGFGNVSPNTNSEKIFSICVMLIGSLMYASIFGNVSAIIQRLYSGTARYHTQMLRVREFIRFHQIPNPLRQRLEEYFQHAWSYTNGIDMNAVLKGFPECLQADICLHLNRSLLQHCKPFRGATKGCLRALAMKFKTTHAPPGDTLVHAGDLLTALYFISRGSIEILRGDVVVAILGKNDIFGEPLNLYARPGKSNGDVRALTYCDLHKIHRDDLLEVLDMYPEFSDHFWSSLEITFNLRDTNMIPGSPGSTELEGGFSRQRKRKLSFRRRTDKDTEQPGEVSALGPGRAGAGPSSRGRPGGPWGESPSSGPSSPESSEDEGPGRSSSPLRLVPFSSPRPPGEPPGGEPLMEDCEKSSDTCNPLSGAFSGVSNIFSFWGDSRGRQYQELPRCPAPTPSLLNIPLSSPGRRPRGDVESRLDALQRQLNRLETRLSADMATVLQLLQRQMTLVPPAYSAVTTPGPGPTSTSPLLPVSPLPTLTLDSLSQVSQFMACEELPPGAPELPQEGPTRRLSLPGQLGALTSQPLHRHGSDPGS
Turning to `Cc1nc(NC(=O)c2cccnc2Cl)sc1C`, the “hERG current change (%, negative = inhibition) at 10uM” value is reported as 4.14%.
Consider `Cc1ccc(CC(CC(=O)Nc2cccc(C(F)(F)F)c2)C(=O)O)cc1` (stereo not shown), for which the “hERG current change (%, negative = inhibition) at 10uM” value was 18%.
In the case of `Cn1c(SCC(=O)N2CCN(c3ccccc3)CC2)nnc1-c1ccncc1`, the “hERG current change (%, negative = inhibition) at 10uM” value is given as -19.5%.
The value for `O=C(c1ccco1)c1cn(Cc2ccccc2)c2ccccc12` was -6.75%.
Under `O=[N+]([O-])c1ccc(NCCCNS(=O)(=O)c2ccccc2)c(Cl)c1` stands -14.3%; under `COc1cccc(CN2CCN(C3CCN(c4cccc(C)c4C)CC3)CC2CCO)c1` (stereo not shown), -66.2%; under `O=S(=O)(Nc1nc2ccccc2s1)c1ccc(Br)s1`, -5.3%.
Under `Brc1ccccc1-c1nnc(COc2ncnc3c2cnn3-c2ccccc2)o1` stands 7.27%.
In the case of `Cc1ccc(C(=O)n2cnnc2N)cc1C`, the “hERG current change (%, negative = inhibition) at 10uM” value is -0.0756%.
Under `Cc1cc(=O)oc2cc(OCC(=O)NCCCn3ccnc3)ccc12` stands 7.58%; under `CC(C)CCn1nnnc1C(c1ccc(F)cc1)N1CCN(C(=O)c2ccco2)CC1` (stereo not shown), -38.1%.
Under `COCCCNc1nc2ccccc2nc1NS(=O)(=O)c1ccc(C)cc1` stands -8.35%; under `O=C(Cn1nnc(-c2ccccc2NC(=O)c2ccccc2)n1)Nc1ccc2c(c1)OCCO2`, 1.49%; under `O=C(NCCN1CCOCC1)C(=O)NCc1ccco1`, 19.5%.
As to `COCCn1nnnc1CN(CCc1ccccc1)Cc1cc2cc(OC)ccc2[nH]c1=O`, the “hERG current change (%, negative = inhibition) at 10uM” value stood at -47.8%.
The value for `COc1ccc(CC(=O)NCC2CCCN(Cc3cc(OC)cc(OC)c3)C2)cc1` (stereo not shown) was -21%; that for `c1ccc(Cn2cc(CN3CCCO3)c(-c3ccc4c(c3)OCO4)n2)cc1` was 15.9%; that for `CC1=C(C(=O)OCc2ccccc2)C(c2ccccc2-c2ccccc2)NC(=O)N1CCCCCC(=O)O` (stereo not shown) was -63.1%.
Consider `Cc1nccn1CCN(C)Cc1cn(Cc2ccccc2)nc1-c1ccc2c(c1)OCO2`, for which the “hERG current change (%, negative = inhibition) at 10uM” value was -60%.
The value for `C/C(=C\C(=O)N1CCc2ccccc21)C(=O)O` was 18.5%; that for `NC(=O)c1ccc(NC(=O)CSc2nnc(C3CCCCC3)n2N)cc1` was 18%; that for `O=[N+]([O-])c1ccc(N2CCN(CC3CCCCC3)CC2)cc1` was -63%.
The value for `CCCN(C(=O)C(C)Oc1cccc(Cl)c1)c1c(N)n(Cc2ccccc2)c(=O)[nH]c1=O` (stereo not shown) was 1.41%.
In the case of `O=C(NCCc1cccs1)C1CC(c2cccc([N+](=O)[O-])c2)=NO1` (stereo not shown), the “hERG current change (%, negative = inhibition) at 10uM” value is recorded as -23.5%.
Under `CCCC(=O)NC(=S)Nc1sc2c(c1C(N)=O)CCC2` stands 11.7%.
Under `COc1cc(N2C(=O)c3ccccc3C2=O)c(Cl)cc1C(=O)OCC(=O)NCc1ccco1` stands -56.1%; under `CC(C)Oc1ccc(C(=O)CCN2CCCCC2)cc1`, -20.9%.
`CCc1c(C)sc(NC(=O)OC)c1C(=O)N1CCCCC1`: the “hERG current change (%, negative = inhibition) at 10uM” value is reported as -4.94%.
`CCOC(=O)N1CCN(C(=O)c2cccc(F)c2)CC1`: the “hERG current change (%, negative = inhibition) at 10uM” value is on record as -17.9%.
Under `CCOC(=O)C1=NN(C(=O)c2cccc(Br)c2)C(O)(C(C)(C)C)C1` (stereo not shown) stands -57.6%; under `CSc1nc(N2CCOCC2)cc(N2CCOCC2)n1`, 7.09%; under `COc1ccc(N2CCN(CC(=O)NC(=O)NCc3ccccc3)CC2)cc1`, 10.4%.
For `COc1cc2c(cc1OC)CN(C(=O)c1cccc(S(=O)(=O)N(C)C)c1)CC2`, the “hERG current change (%, negative = inhibition) at 10uM” value came out at 6.05%.
Regarding `CCCCn1c(N)c(N(CCC(C)C)C(=O)c2cccc(-n3cnnn3)c2)c(=O)[nH]c1=O`, the “hERG current change (%, negative = inhibition) at 10uM” value came out at -7.92%.
On to `O=[N+]([O-])c1ccc(N2CCN(C(=S)NC3CCCCC3)CC2)cc1`, for which the “hERG current change (%, negative = inhibition) at 10uM” value is on record as -53%.
Take `Cc1cc(S(=O)(=O)NCCN2CCOCC2)ccc1Cl`: the “hERG current change (%, negative = inhibition) at 10uM” value is reported as 21.3%.
The value for `CCc1ccc(NC(=O)CC2C(=O)N(c3ccc(C)cc3)C(=O)N2CCc2ccncc2)cc1` (stereo not shown) was -55.8%; that for `CC(=O)Nc1ccc(/C=C/C(=O)c2ccc3c(c2)OCCO3)cc1` was -0.901%; that for `O=C(NCCc1cn[nH]c1)C1CCC(=O)N(CCc2cccc(F)c2)C1` (stereo not shown) was 25.1%.
`CC(NC(=O)c1ccccc1F)c1nnc(SCC(=O)NC2=NCCS2)n1C` (stereo not shown): the “hERG current change (%, negative = inhibition) at 10uM” value is on record as 22.3%.
